Gli-Sufu antag: blocks Gli-Sufu signaling in a luciferase reporter. AID 588413. Sufu-KO-LIGHT fibroblasts, Gli luciferase reporter luminescence. actives 0.74% (n = 340,000). inhibition, % at 5 µM;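 active means inhibition above about 55%, limit read from the data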;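 further: 0% = DMSO-treated cells and 100% = wells with medium but no cells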
Mdm2-MdmX inh: inhibitors of human Mdm2/MdmX interaction | inhibition, % at 8 µM | actives 3% (n = 330,000) | SaOS-2 split-luciferase Mdm2/MdmX complementation, luminescence | AID 485346;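 active means inhibition of at least 50% at 8 µM in the primary screen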
Shn3 inh set2: reduces Shn3 3'UTR luciferase signal in osteoblasts; Clone20 osteoblast Shn3 3'UTR firefly luciferase, 24 h; inhibition, % at 12.5 µM; actives 0.52% (n = 360,000); AID 588674;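 active means mean inhibition of at least 75% with every replicate also reaching 75%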;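 further: 0% = median of neutral control wells and 100% = pilot-screen positive control compound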
697 NFkB inh: lowers PMA/ionomycin-induced NF-kB signal in 697 B cells; 697 B-cell NF-kB luciferase reporter, 16 h; inhibition, % at 4 µM; actives 0.33% (n = 330,000); AID 435022; in the data active means inhibition above about 35%
Jurkat NFkB inh: inhibitors of the PMA/ionomycin-induced NF-kB reporter in Jurkat cells. inhibition, % at 4 µM. actives 0.53% (n = 330,000). AID 435003. PMA/ionomycin-induced NF-kB luciferase reporter, luminescence; in the data active means inhibition above about 50%
Mdm2-MdmX conf: confirmation of human Mdm2/MdmX interaction inhibitors. actives 55% (n = 10,000). AID 489028. inhibition, % at 8 µM. Mdm2-MdmX binding, luminescent assay. shares compounds with Mdm2-MdmX inh; in the data active means inhibition above about 40%
FLuc counter: inhibits full-length luciferase, flagging false Mdm2/MdmX hits. actives 77% (n = 6,200). inhibition, % at 8 µM. shares compounds with Mdm2-MdmX inh. SaOS-2 full-length luciferase counterscreen, luminescence;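 active means mean inhibition at 8 µM reaching about 37%, which flags the compound as non-specific, limit read from the data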;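 further: p53-null SaOS-2 cells with luciferase driven by a doxycycline-inducible promoter; compound on cells about two nights before reading with doxycycline added after day one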
An asterisk follows results filed as active; nt = not tested or not shown. A selection: hits, their analogues and other compounds. The true share with any hit is near 3.8%.

SMILES	Gli-Sufu antag	Mdm2-MdmX inh	Shn3 inh set2	697 NFkB inh	Jurkat NFkB inh	Mdm2-MdmX conf	FLuc counter
CN1CCN(CCCNC(=O)c2cc3c(-c4ccc(Cl)cc4)nn(C)c3s2)CC1	0	68*	-4	17	20	31	nt
Cc1ccc2[nH]c3c(=O)n(CC(=O)Nc4ccccc4N4CCN(C)CC4)ncc3c2c1	12	61*	0	-24	-5	18	nt
OC(COCC(F)(F)C(F)(F)C(F)(F)C(F)F)Cn1c2ccc(Cl)cc2c2cc(Cl)ccc21 (stereo not given)	4	95*	8	-31	-15	28	nt
COc1cc(C)ccc1S(=O)(=O)NC(=O)C1(C)CCN1C(=O)c1ccc(C(F)(F)F)nc1C (stereo not given)	nt	nt	-5	nt	nt	nt	nt
O=C(CCCN1C(=O)/C(=C/c2cccs2)SC1=S)Nc1cccc(O)c1	25	89*	8	9	16	80*	73*
c1ccc(Nc2nc(N3CCOCC3)nc(N3CCOCC3)n2)cc1	9	56*	25	18	-26	27	nt
Cc1cc(NC(=O)c2cc(-c3ccccn3)nc3ccccc23)no1	9	17	-10	8	1	nt	nt
Cc1cc(NC(=O)CSc2nc3ccccc3c(=O)n2C(C)c2ccccc2)no1 (stereo not given)	6	72*	6	-69	-7	26	nt
COC(=O)/C(=C\Nc1ccc(Cl)c2ccccc12)c1ncc(C(F)(F)F)cc1Cl	3	59*	5	5	10	4	nt
COc1ccc(C=C2C=C(C(C)(C)C)C(=O)C(C(C)(C)C)=C2)cc1OC	28	100*	93*	-82	-38	18	nt
Cc1cccc2sc(NNC(=O)c3cc(-c4cccs4)nc4ccccc34)nc12	-3	82*	13	-7	-6	51*	61*
Fc1ccc(/C=N/NC(=S)Nc2ccc(Cl)cc2Cl)cc1	-1	85*	-7	-44	49	66*	58*
O=c1c2ccccc2[nH]c(=S)n1CCCN1CCN(c2ccccc2)CC1	17	80*	14	-182	-19	43*	63*
O=C(CCCN1C(=O)/C(=C\c2ccccc2)SC1=S)Nc1ccc(O)cc1	15	99*	-10	11	6	100*	33
Cc1cc(C)cc(OCc2nnc(SCC(=O)N3CCCCC3)o2)c1	26	10	-18	7	4	nt	nt
O=C(COc1ccc(Br)cc1)Nc1ccc(N2CCOCC2)cc1N1CCOCC1	-3	82*	20	-32	33	8	nt
Nc1ccccc1S(N)(=O)=O	-3	15	1	-19	1	nt	nt
C=C(C)[C@@H]1CC[C@]2(C(=O)O)CC[C@]3(C)[C@H](CC[C@@H]4[C@@]5(C)CC[C@H](O)C(C)(C)[C@@H]5CC[C@]43C)[C@@H]12	-9	55*	-2	-45	0	25	nt
COc1cc2ccc(C(C)=NNC(N)=S)cc2cc1OC	nt	nt	-15	nt	nt	nt	nt
Cc1cccn2c(=O)c3cc(C(=O)NCCc4ccccc4)c(=N)n(CC4CCCO4)c3nc12 (stereo not given)	25	72*	-5	-26	37	37	nt
Cc1cccn2c(Nc3ccccc3)c(-c3ccccn3)nc12	9	-5	20	-13	4	nt	nt
Cc1cccn2c(=O)c3cc(C(=O)NC4CCCCC4)c(=N)n(Cc4ccccc4)c3nc12	49	93*	31	33	10	31	nt
Cc1cc(C(=O)CN2C(=O)C(=O)N(Cc3ccccc3)C2=O)c(C)n1-c1ccccc1F	-3	52*	-61	-26	-7	51*	51*
CC(C)(C)C(=O)Cn1ncc(N2CCOCC2)c(Cl)c1=O	3	-18	4	-9	-5	nt	nt
CC(C)CCN(C(=O)c1csnn1)C(C(=O)NC1CCCCC1)c1ccc(F)cc1 (stereo not given)	23	-6	4	6	-6	nt	nt
SMILES	Gli-Sufu antag	Mdm2-MdmX inh	Shn3 inh set2	697 NFkB inh	Jurkat NFkB inh	Mdm2-MdmX conf	FLuc counter
CCOc1ccc(NC(=O)c2cc(OC)nc3ccccc23)cc1	29	63*	34	1	39	59*	71*
Cc1cc(C)n(Cc2ccc(NC(=O)c3nn(C)cc3[N+](=O)[O-])cc2)n1	-1	71*	3	13	20	52*	59*
CCc1ccc2[nH]c3nc(SCc4nnc(-c5ccccc5)o4)nnc3c2c1	-1	56*	-3	-26	18	-6	nt
CCC(=O)N1CCCC(C)(C(=O)Nc2nccc3cccnc23)C1 (stereo not given)	nt	nt	-6	nt	nt	nt	nt
Cc1ccc2nc(N3CCN(c4cccc(C)c4C)CC3)c3nnnn3c2c1	5	-9	7	-14	-2	nt	nt
O=c1c(=NNc2ccccc2Cl)c(=O)c2ccccc12	29	nt	-30	nt	nt	nt	nt
COc1cc(-c2nc(-c3ccc(NC(=O)c4ccc5c(c4)OCO5)cc3)no2)cc(OC)c1OC	5	83*	4	-55	-32	77*	44*
Cc1cccc(N(CC(=O)NCCc2ccccc2)C(=O)CCC(=O)Nc2ccccn2)c1C	-1	17	8	10	-13	nt	nt
O=Cc1[nH]c2ccccc2c1N(C(=O)CCl)c1ccc([N+](=O)[O-])cc1	4	97*	nt	-12	6	94*	25
Cc1ccc(NC(=O)c2cnc(SCC(=O)c3ccccc3)n(C)c2=O)cc1	-4	38	0	-52	-34	nt	nt
O=C1c2ccccc2NC(c2ccc(-c3ccc(Br)cc3)o2)N1O (stereo not given)	-2	73*	20	-12	-1	56*	31
CC1(C(=O)NCc2ccc(C(F)(F)F)cc2)CCN1Cc1ccccc1OC(F)F (stereo not given)	nt	nt	5	nt	nt	nt	nt
COc1ccc(CNC(=O)C2CC(=O)N(C3CCCC3)C2)cc1 (stereo not given)	-3	17	-2	-11	6	nt	nt
COc1cc(Cl)ccc1OCc1cc(C(=O)N(C)C2CC(C)(C)NC(C)(C)C2)no1	21	25	-9	-25	-9	nt	nt
Cn1nnnc1Sc1ncnc2scc(-c3ccc4c(c3)OCO4)c12	12	71*	-17	-20	-1	37	nt
CC(=O)Nc1cc2c(cc1NC(=O)Cn1nc(-c3ccc(F)cc3)ccc1=O)OCCO2	-13	-10	-13	16	8	nt	nt
COC(=O)COc1cccc2c(=O)n(CC(=O)N3CCC(C)CC3)ccc12	8	4	22	3	-10	nt	nt
CC1CCC(NC(=O)C2c3ccccc3C(=O)N2Cc2cccs2)CC1 (stereo not given)	-2	20	23	0	9	nt	nt
O=C(Nc1nc(=O)c2ccccc2s1)c1ccc(Cl)cc1	-49	1	-43	-51	-27	nt	nt
CN(C)CCN(C)Cc1ccccc1Sc1cccc2ccccc12	13	64*	11	-11	-2	43*	69*
C#CCOCCOCCOCCNc1nc(N2CCN(C(=O)CCCCCCCCCCNC(=O)Cn3cc(CCCCCN)nn3)CC2)nc(N2CCN(C(=O)CCCCCCCCCCNC(=O)[C@H](CO)n3cc(CCCCCN)nn3)CC2)n1	2	27	1	-17	-2	nt	nt
